Assay results reported in PubChem BioAssay (Tox21).
Results filed as inconclusive are left out. Active and inactive are the calls of the source. Unless noted, calls come from the whole dose curve; as a rule, active = well fitted curve in the direction sought with a large enough effect in the repeat runs; inconclusive = weak or mixed curves; inactive = no such curve, though single readings can be large; an effect the other way counts as inactive or inconclusive.

Legend:
[1] = qHTS assay to identify small molecule agonists of the hypoxia (HIF-1) signaling pathway - cell viability counter screen (AID 1224844; calls by dose curve; note: nearly all actives have a fitted effect of over 50% in size)
How it was run: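 Luminescent ATP content (CellTiter-Glo, 30 min, room temperature) served as the viability measure in HRE-bla ME-180 cells exposed to compounds for 17 hrs in low-serum medium (0.5% dialyzed FBS).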

[2] = qHTS assay to identify small molecule agonists of H2AX (AID 1224845; active = well fitted activation curve with a large enough effect in the signal ratio in the repeat runs, not every such curve was filed as active; the % refers to the signal ratio)
How it was run: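 Wild-type CHO-K1 cells plated overnight, then exposed 3 hr at 37C to compounds at 15 concentrations (0.76% DMSO). Lysed, then HTRF anti-pH2AX(S139)-cryptate/anti-H2AX-d2 detection after 24 hr at room temperature; emissions 665 and 620 nm.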

[3] = qHTS assay to identify small molecule agonists of the hypoxia (HIF-1) signaling pathway (AID 1224846; active = well fitted activation curve with a large enough effect in the signal ratio in the repeat runs, not every such curve was filed as active; the % refers to the signal ratio)
How it was run: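 Measured by blue/green FRET after loading CCF4-AM: beta-lactamase expressed from a hypoxia response element in ME-180 cells. Test agents were delivered in DMSO and left 17 hrs; cells had been plated 5 hrs earlier in low-serum (0.5% dialyzed FBS) medium.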

[4] = qHTS assay to identify small molecule agonists of H2AX - cell viability counter screen (AID 1224847; calls by dose curve; note: top concentration of the series differs between compounds; nearly all actives have a fitted effect of over 30% in size)
How it was run: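 For this counter screen, overnight-attached CHO-K1 cells received test compounds (15 concentrations, 0.76% DMSO final); 3 hr later at 37C, CellTiter-Glo reagent was added and luminescence recorded after 30 min at room temperature.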

[5] = qHTS assay to identify small molecule antagonists of the estrogen related receptor (ERR) signaling pathway from Tox21 library (AID 1224848); note: nearly all actives have a fitted effect of over 50% in size
How it was run: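 Screening used an ERR reporter line supplied by NTP, exposed for 18 h at 37 C to library compounds delivered in DMSO. Signal was luciferase luminescence developed with ONE-Glo at room temperature for 30 min.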

[6] = qHTS assay to identify small molecule agonists of the estrogen related receptor (ERR) signaling pathway from Tox21 library (AID 1224849; calls by dose curve; note: nearly all actives have a fitted effect of over 15% in size); details: ERR reporter cell line, ONE-Glo luciferase, 18 h; at 92.4 µM (top of the series) unless noted
How it was run: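 We plated ERR reporter cells, waited 6 h, added compounds in DMSO by pin tool and incubated them 18 h at 37 C. ONE-Glo was then added and luminescence read after 30 min.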

[7] = qHTS RealTime-Glo MT Cell Viability Assay in HepG2 cells - 24 hour (AID 1224867); note: nearly all actives have a fitted effect of over 50% in size
How it was run: (§1)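 HepG2 suspension premixed with RealTime-Glo reagents is plated at 600 cells per well and left 5 h at 37 C/5% CO2. Compounds in DMSO then go in, and bioluminescence reflecting viable cell number is recorded over 40 h.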

[8] = qHTS RealTime-Glo MT Cell Viability Assay in HEK293 cells - 32 hour (AID 1224868); note: top concentration of the series differs between compounds; nearly all actives have a fitted effect of over 50% in size
How it was run: (§2)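 Reads taken at 0, 8, 16, 24, 32 and 40 h from the same wells. HEK293 cells (600/well) carried RealTime-Glo reagents from seeding, with compound added after a 5 h settle at 37 C.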

[9] = A CellTox Green Cytotoxicity Assay to monitor cytotoxicity in HEK293 cells - 0 hour (AID 1224869); note: nearly all actives have a fitted effect of over 50% in size
How it was run: (§3)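 Each value comes from one timepoint of a single continuous run in which HEK293 cells with CellTox Green were exposed to compound for up to 40 h at 37 C, dye fluorescence rising with cell death.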

[10] = qHTS RealTime-Glo MT Cell Viability Assay in HepG2 cells - 40 hour (AID 1224870); note: nearly all actives have a fitted effect of over 50% in size
How it was run: (§4)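 HepG2 cells mixed with RealTime-Glo MT reagents (NanoLuc plus cell-permeant prosubstrate) were seeded at 600 cells/well, incubated 5 h at 37 C/5% CO2, then pinned with compounds in DMSO; nonlytic luminescence tracked viability during 40 h treatment.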

[11] = A CellTox Green Cytotoxicity Assay to monitor cytotoxicity in HEK293 cells - 40 hour (AID 1224871); note: nearly all actives have a fitted effect of over 45% in size
How it was run: as §3

[12] = qHTS RealTime-Glo MT Cell Viability Assay in HEK293 cells - 16 hour (AID 1224872)
How it was run: as §2

[13] = qHTS RealTime-Glo MT Cell Viability Assay in HepG2 cells - 8 hour (AID 1224873); note: nearly all actives have a fitted effect of over 55% in size
How it was run: as §4

[14] = qHTS RealTime-Glo MT Cell Viability Assay in HEK293 cells - 40 hour (AID 1224874); details: RealTime-Glo luminescence; max response: hits give low values; note: nearly all actives have a fitted effect of over 50% in size
How it was run: (§5)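 qHTS format; HEK293 cells with NanoLuc/prosubstrate reagent, 37 C/5% CO2 for 5 h pre-dosing; compounds 23 nL in DMSO; luminescence at each time point reflects viable cells.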

[15] = A CellTox Green Cytotoxicity Assay to monitor cytotoxicity in HEK293 cells - 24 hour (AID 1224875); note: nearly all actives have a fitted effect of over 45% in size
How it was run: as §3

[16] = qHTS RealTime-Glo MT Cell Viability Assay in HepG2 cells - 32 hour (AID 1224877); note: nearly all actives have a fitted effect of over 55% in size
How it was run: as §1

[17] = qHTS RealTime-Glo MT Cell Viability Assay in HEK293 cells - 0 hour (AID 1224880); note: top concentration of the series differs between compounds; nearly all actives have a fitted effect of over 45% in size
How it was run: as §5

[18] = A CellTox Green Cytotoxicity Assay to monitor cytotoxicity in HepG2 cells - 16 hour (AID 1224876); note: nearly all actives have a fitted effect of over 45% in size
How it was run: (§6)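 Continuous culture of HepG2 cells with a membrane-impermeant DNA dye; rising fluorescence marks dead cells. Compound exposure lasted up to 40 h at 37 C, with reads every 8 h from 0 h.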

[19] = A CellTox Green Cytotoxicity Assay to monitor cytotoxicity in HepG2 cells - 24 hour (AID 1224878); note: nearly all actives have a fitted effect of over 45% in size
How it was run: as §6

[20] = A CellTox Green Cytotoxicity Assay to monitor cytotoxicity in HepG2 cells - 40 hour (AID 1224879); note: nearly all actives have a fitted effect of over 40% in size
How it was run: as §6
% is set by controls: 0 for no effect and ±100 for the full control effect.

O=C(O)[C@@H]1[C@H]2C[C@H]3c4[nH]c5ccccc5c4CCN3C[C@@H]2CC[C@@H]1O
inactive: Potency [1] | Potency [2] | outcome [3] | Potency [4] | Potency [5] | activity change, positive = activation [6] 1.64% [at 42.5 µM] | Potency [7] | Potency [8] | Potency [9] | Potency [10] | Potency [11] | Potency [12] | Potency [13] | max response [14] 1.89% | Potency [15] | Potency [16] | Potency [17]

NC(=S)N/N=C/c1cccnc1
inactive: Potency [1] | Potency [2] | outcome [3] | Potency [4] | Potency [5] | activity change, positive = activation [6] 0.0845% [at 42.5 µM] | Potency [7] | Potency [8] | Potency [9] | Potency [10] | Potency [11] | Potency [12] | Potency [13] | max response [14] 6.57% | Potency [15] | Potency [18] | Potency [16] | Potency [19] | Potency [20] | Potency [17]

Cc1ccc(C)o1
inactive: Potency [1] | Potency [2] | outcome [3] | Potency [4] | Potency [5] | activity change, positive = activation [6] 0.55% | Potency [7] | Potency [8] | Potency [9] | Potency [10] | Potency [11] | Potency [12] | Potency [13] | max response [14] -14.9% | Potency [15] | Potency [18] | Potency [16] | Potency [19] | Potency [20] | Potency [17]

Cc1ccc(C(=O)C(C)CN2CCCCC2)cc1 (configuration not stated)
inactive: Potency [1] | Potency [2] | outcome [3] | Potency [4] | Potency [5] | activity change, positive = activation [6] 4.97% [at 42.5 µM] | Potency [7] | Potency [8] | Potency [9] | Potency [10] | Potency [11] | Potency [13] | max response [14] 11.5% | Potency [15] | Potency [18] | Potency [16] | Potency [19] | Potency [20]

O=C(NN1CCCC1)NS(=O)(=O)c1ccc(Cl)cc1
inactive: Potency [1] | Potency [2] | outcome [3] | Potency [4] | Potency [5] | activity change, positive = activation [6] 5.66% [at 42.5 µM] | Potency [7] | Potency [8] | Potency [9] | Potency [10] | Potency [11] | Potency [12] | Potency [13] | max response [14] 15.3% | Potency [15] | Potency [18] | Potency [16] | Potency [19] | Potency [20] | Potency [17]

CCCCCC(CO)CCC (configuration not stated)
inactive: Potency [1] | Potency [2] | outcome [3] | Potency [4] | Potency [5] | activity change, positive = activation [6] 2.67% | Potency [7] | Potency [8] | Potency [9] | Potency [10] | Potency [11] | Potency [13] | max response [14] 1.02% | Potency [15] | Potency [18] | Potency [16] | Potency [19] | Potency [20] | Potency [17]

CCCC[C@H]1CN(CC2CCOCC2)C(=O)OC12CCN(C1(C)CCN(C(=O)c3c(C)ncnc3C)CC1)CC2
inactive: Potency [1] | Potency [2] | outcome [3] | Potency [4] | Potency [5] | activity change, positive = activation [6] -0.219% | Potency [7] | Potency [8] | Potency [9] | Potency [10] | Potency [11] | Potency [12] | Potency [13] | max response [14] 0.654% | Potency [15] | Potency [18] | Potency [16]

Cc1occc1S
inactive: Potency [1] | Potency [2] | outcome [3] | Potency [4] | Potency [5] | activity change, positive = activation [6] 9.5% | Potency [7] | Potency [8] | Potency [9] | Potency [10] | Potency [11] | Potency [12] | Potency [13] | max response [14] 3.01% | Potency [15] | Potency [18] | Potency [16] | Potency [19] | Potency [20]

Cc1cc(CC(=O)O)c(C)n1-c1ccc(Cl)cc1
inactive: Potency [1] | Potency [2] | outcome [3] | Potency [4] | Potency [5] | activity change, positive = activation [6] -14.3% [at 42.5 µM] | Potency [7] | Potency [8] | Potency [9] | Potency [10] | Potency [11] | Potency [12] | Potency [13] | max response [14] -0.616% | Potency [15] | Potency [18] | Potency [16] | Potency [19] | Potency [20] | Potency [17]

Cc1ccc(C(N)=O)cc1N
inactive: Potency [1] | Potency [2] | outcome [3] | Potency [4] | Potency [5] | activity change, positive = activation [6] -0.06% | Potency [7] | Potency [8] | Potency [9] | Potency [10] | Potency [11] | Potency [12] | Potency [13] | max response [14] 10% | Potency [15] | Potency [18] | Potency [16] | Potency [19] | Potency [20]

CCOc1ccc(NC(=O)CC(C)=O)cc1
inactive: Potency [1] | Potency [2] | outcome [3] | Potency [4] | Potency [5] | activity change, positive = activation [6] -8.93% | Potency [7] | Potency [9] | Potency [10] | Potency [11] | Potency [12] | Potency [13] | max response [14] -6.1% | Potency [15] | Potency [18] | Potency [16] | Potency [19] | Potency [20] | Potency [17]

C=CC[N+]1([C@H]2C[C@H]3[C@@H]4CC[C@H]5C[C@H](OC(C)=O)[C@@H](N6CCCCC6)C[C@]5(C)[C@H]4CC[C@]3(C)[C@H]2OC(=O)CC)CCCCC1
inactive: Potency [1] | Potency [2] | outcome [3] | Potency [4] | Potency [5] | activity change, positive = activation [6] -0.214% [at 42.5 µM] | Potency [7] | Potency [8] | Potency [9] | Potency [10] | Potency [11] | Potency [12] | Potency [13] | max response [14] -20.7% | Potency [15] | Potency [18] | Potency [16] | Potency [19] | Potency [20] | Potency [17]

CCC(=O)OC(C)(C)C1CC=C(C)CC1 (configuration not stated)
inactive: Potency [1] | Potency [2] | outcome [3] | Potency [4] | Potency [5] | activity change, positive = activation [6] -6.48% | Potency [7] | Potency [9] | Potency [10] | Potency [11] | Potency [12] | Potency [13] | max response [14] -0.19% | Potency [15] | Potency [18] | Potency [16] | Potency [19] | Potency [20] | Potency [17]
